Test results as given in ChEMBL document CHEMBL3988442, “University of Dundee, Small-Polar-MMV Screening Library” (2021).

Tests used:
[1] = target: T1, Aspartate--tRNA(Asp/Asn) ligase (Mycobacterium tuberculosis (strain ATCC 25618 / H37Rv)) (UniProt P9WFW3); assay: Assay for Asp RNA synthetase-1 from Mycobacterium tuberculosis; assay type: functional; set-up: scale not given: direction of the effect not stated beside the values; details: 30 µM; further: in the data most compounds retested in dose-response had high values
T1 sequence (whole entry): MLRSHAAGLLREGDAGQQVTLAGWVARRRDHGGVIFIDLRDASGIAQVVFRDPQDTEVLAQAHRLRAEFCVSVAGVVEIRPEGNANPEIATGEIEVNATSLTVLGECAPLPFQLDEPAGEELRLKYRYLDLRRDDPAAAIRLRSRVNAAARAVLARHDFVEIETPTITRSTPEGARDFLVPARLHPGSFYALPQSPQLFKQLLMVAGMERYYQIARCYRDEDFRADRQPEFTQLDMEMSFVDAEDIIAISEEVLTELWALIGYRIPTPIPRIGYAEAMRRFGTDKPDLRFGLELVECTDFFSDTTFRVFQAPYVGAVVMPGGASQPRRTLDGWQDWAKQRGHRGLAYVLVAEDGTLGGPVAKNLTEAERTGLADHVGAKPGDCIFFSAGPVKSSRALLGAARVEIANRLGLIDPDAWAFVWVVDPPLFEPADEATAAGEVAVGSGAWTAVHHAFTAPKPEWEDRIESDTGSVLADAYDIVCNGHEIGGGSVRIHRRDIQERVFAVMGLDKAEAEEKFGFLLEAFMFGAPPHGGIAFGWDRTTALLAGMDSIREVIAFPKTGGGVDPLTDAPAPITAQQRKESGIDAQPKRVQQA

[2] = target: Shiga toxin 2 (Escherichia coli O157:H7) (UniProt P09385+P09386); assay: E. coli 0.157:H7 Shiga Toxin SOP - stx2 screening assay; assay type: functional; set-up: scale not given: direction of the effect not stated beside the values; details: 30 µM

Structure (SMILES) | Percent Effect [1] | Percent Effect [2]
Cc1nn(C)c2cn(C(C)C(=O)NCc3cccnc3)nc12 (configuration not stated) | -1.71% | -24.9%
O=C(Nc1ccccc1)C1CN(CC2CC2)CC12CCOCC2 (configuration not stated) | 0.903% | -13.2%
CCOc1ncccc1NC(=O)NCC(O)c1ccccc1OC (configuration not stated) | -0.742% | -2.67%
Cc1cc(C(=O)N2CC[C@H](OCC3CC3)[C@@H]2Cc2cccnc2)no1 | 1.17% | 1.88%
CCCNC(=O)c1cc2c([nH]c1=O)CC(c1cccs1)CC2=O (configuration not stated) | -5.46% | -20.3%
CC1CN(C)c2ccccc2CN1C(=O)CSc1ccncc1 (configuration not stated) | 6.09% | -6.66%
CC(=O)N1CCCC(c2cnc(-c3c(C)nn(C)c3C)cn2)C1 (configuration not stated) | -3.49% | -14.1%
Cc1ccc(N2CCN(C(=O)COc3nccc(C)n3)CC2)nn1 | -6.35% | -50.4%
CC(=O)c1ccc(C(=O)NCCCOC(C)c2ccccc2)s1 (configuration not stated) | -4.7% | -71.8%
CCC1CN(CC(=O)N2CCC2)CCN1CCOC (configuration not stated) | 7.2% | 9.62%
Cc1nc(O)c2nnn(C[C@H]3CCCN3C(=O)CCC3CCCC3)c2n1 | 2.01% | 13%
CN(C)C[C@H]1OC[C@@H]2CCN(C(=O)c3ccco3)C[C@@H]21 | -2.13% | -9.03%
Cc1cnn(CC2CN(CC(=O)N(C)c3nccs3)CCO2)c1 (configuration not stated) | -6.72% | 11%
COCC(O)CNC(=O)c1cnc(-c2ccccc2)nc1O (configuration not stated) | 2.15% | -7.39%
COc1ccc(CCNC(=O)NC2CCCC2)cc1OC | 2.58% | -10.6%
CC(C)(C)OC(=O)N1CCCC[C@H]1C(=O)NCc1nccs1 | -1.06% | -16.6%
NC(=O)c1cc(NC(=O)N2CCCCCC2)ccc1F | 1.17% | -21.4%
Cc1nc(CN2CCC3(CC2)NC(=O)CC3c2ccccc2)cs1 (configuration not stated) | -5.35% | 7.78%
CC(=O)Nc1nc(C2CCN(CC(N)=O)CC2)cs1 | -7.79% | -8.65%
c1cnc(N2CCOC3(CCN(CC4CCCCC4)CC3)C2)nc1 | -0.897% | -3.02%
CC(=O)N1CCCC1c1ccc(C(=O)N2CCOCC2)s1 (configuration not stated) | 2.33% | -18.8%
CNC(=O)[C@H]1C[C@@H]2CN(S(=O)(=O)c3ccccc3)C[C@@H]2N1C | -3.51% | -39.6%
Cc1nccc(CNC(=O)NCCOc2ccc(F)c(F)c2)n1 | -2.26% | -21%
NC(=O)C1CN(C(=O)Nc2ccccc2N2CCCCCC2)CCO1 (configuration not stated) | 0.991% | 7.25%
O=C(C(CNCc1ccncc1)c1ccccc1)N1CCOCC1 (configuration not stated) | 11.7% | -69.6%
Cc1cccc(N2CC[C@@H]3CN(C(=O)c4ccco4)CCO[C@@H]3C2)n1 | -0.221% | 1.6%

Structure (SMILES) | Percent Effect [1] | Percent Effect [2]
Cc1noc(CCCC(=O)NC(C)c2cn(-c3ccccc3)nn2)n1 (configuration not stated) | -5.92% | 0.819%
CCOc1ccccc1-c1noc(CN2CC(n3cccn3)C2)n1 | 0.259% | 34.8%
CCn1ncc(Br)c1CN(C)S(=O)(=O)c1ccc(C)cc1 | 0.0735% | -7.09%
CC(C)CCc1noc(CN2CCCN(C(=O)c3ccco3)CC2)n1 | -1.32% | -9.12%
COc1ccc(CNCc2ccnc(N3CCOCC3)c2)c(OC)c1 | 1.38% | 17.1%
CN(Cc1ccsc1)C(=O)CN1CCOC(Cn2cccn2)C1 (configuration not stated) | 0.463% | -18.6%
Cc1nc(C)n(C2CCCN(C(=O)CCCn3ccnc3)C2)n1 (configuration not stated) | -0.127% | -12.7%
CN(C)Cc1ccc(C2CCCCN2C(=O)c2cccc(CO)n2)cc1 (configuration not stated) | -3.06% | 0.431%
c1ccc(Cn2cc3c(n2)C(COCC2CC2)OCC3)nc1 (configuration not stated) | 4.12% | -12.1%
NC(=O)CC1CCN(C(=O)NCc2ccccc2-n2cccn2)CC1 | -3.48% | -4.75%
Cc1cc2cc(C(=O)N[C@@H]3CC[C@@H](N4CCOCC4)[C@@H]3O)ccc2o1 | 2.49% | 4.91%
CNC(=O)N1C[C@H]2C[C@H](C(=O)Nc3ccccc3)[C@@H](C1)O2 | 2.94% | 6.82%
C[C@H](O)CNC(=O)c1cnc(-c2ccccc2)nc1O | 2.44% | -10.8%
O=C(NCc1cc[nH]n1)N(CCCO)C1CCc2ccccc21 (configuration not stated) | 1.93% | 0.536%
Cc1[nH]ccc1C(=O)N1CCCC(c2nccn2Cc2cscn2)C1 (configuration not stated) | -2.28% | 4.58%
CS(=O)(=O)N1CCC(C(=O)NC(Cc2ccsc2)c2ccccn2)CC1 (configuration not stated) | -1.32% | 14.7%
CC(C)S(=O)(=O)NCC1CCCN(C(=O)c2cccnc2)C1 (configuration not stated) | -0.834% | -4.9%
CN(CC1CCCCC1)C(=O)c1ccc(-n2ncc(C#N)c2N)cc1 | -2.55% | -24.4%
Cc1ccc(-c2cc(N)c(=O)n(CC(=O)NC3CCCCC3)n2)s1 | 1.95% | 13.1%
CCn1c(N)nc2cc(C(=O)NCCc3ccccc3C)cnc21 | 7.33% | -69.2%
COCCCN1CCC(NC(=O)C(C)C)CC1 | -2.37% | -36.2%
c1ccc(N2CCCC3(COCCN(c4nccs4)C3)C2)nc1 (configuration not stated) | 3.08% | -3.13%
COc1ncc(C2(O)CCN(Cc3ccccc3O)CC2)c(OC)n1 | -1.78% | -22.9%
Cc1cc(C)n(CC2CN(Cc3nc(-c4ccco4)no3)CCO2)n1 (configuration not stated) | 1.64% | -16.4%
Cc1cccc(OCCC(=O)NCC(C)(C)C(N)=O)c1 | 0.144% | 31.1%
Cc1cc(C2CCCN(C(=O)c3ccc(C)[nH]c3=O)C2)n[nH]1 (configuration not stated) | -1% | 3.9%

Structure (SMILES) | Percent Effect [1] | Percent Effect [2]
Cc1cnc(C(=O)N2CCCC(n3ccnc3C)C2)cn1 (configuration not stated) | -3.23% | -18.1%
Cc1nc(CN2CCCC(Cn3cc(CCO)nn3)C2)c[nH]1 (configuration not stated) | 0.881% | -6.46%
Cc1n[nH]c(C2CN(CC(=O)NCCc3ccsc3)CCO2)n1 (configuration not stated) | -3.33% | 7.26%
Cc1nc(C)n(CC2CCCN(Cc3cccc(C#N)c3)C2)n1 (configuration not stated) | 3.85% | 25.5%
Cc1ccc(CNC(CN2CCN(C)CC2)c2ccccc2)cc1 (configuration not stated) | 3.88% | -2.09%
Cc1cnn(CC(C)NCc2ccc(-n3cccn3)cc2)c1 (configuration not stated) | -3.68% | -40%
Cc1noc(-c2ccc(N3CCCC(C(=O)N4CCSCC4)C3)nc2)n1 (configuration not stated) | -3.39% | 10.1%
Cc1noc([C@@]23CCO[C@@H]2CCN(C(=O)c2sccc2C)C3)n1 | -0.466% | -3.55%
COc1c(C)cnc(CN2CCC(N(C)C(C)C(N)=O)CC2)c1C (configuration not stated) | -3.49% | -5%
Cn1ccc2ccnc(CC3CN(C(=O)C4CCC(F)(F)CC4)C3)c21 | 0.551% | -23.1%
Cc1ncsc1CN1C[C@@H](OCC2CC2)[C@H]2OCCC[C@H]21 | -6.67% | 4.7%
COCC(=O)N1CCC(c2cc(C(F)(F)F)n3ccnc3n2)CC1 | -2.99% | -10.9%
Cc1ccc(NC2CCN(C(=O)c3cc(C(N)=O)cs3)CC2)nn1 | 4.69% | 3.48%
NC(=O)C1CCN(C(=O)c2ccn(-c3ccc(F)cc3)n2)C1 (configuration not stated) | 9.24% | 3.03%
CCCS(=O)(=O)NCc1cccnc1OCC | -1.52% | -6.28%
COCC1CN(C(=O)COc2ccccc2)Cc2cn(C)nc21 (configuration not stated) | 1.18% | 0.0839%
COCCN(C)CCN1CC2(CCN(C(=O)C3CCOC3)CC2)OC1=O (configuration not stated) | -1.75% | -24.2%
COc1cc2cc(C(=O)N[C@@H](C)C(=O)O)n(C)c2c(OC)c1OC | -3.11% | -30.8%
COCCC(=O)N1CCN(C)c2ncccc2C1 | 4.52% | -19.6%
CCCN(C(=O)c1ccccn1)c1nc2c(s1)CCc1c-2cnn1C | 55.9% | -72.4%
Cc1cc(N2CCN(Cc3ccccc3)CC(O)C2)cc(C)n1 (configuration not stated) | -5.25% | -16.3%
Cn1c(CN2CCCC2c2noc(C3CC3)n2)cc(=O)n(C)c1=O (configuration not stated) | -4.22% | -7.03%
c1nc2c(c(C3CC3)n1)CCN(CC1CCOC1)CC2 (configuration not stated) | 3.35% | -6.27%
Cn1cc(C(=O)NC2CCN(Cc3ccn(C)c(=O)c3)CC2)cn1 | 1.68% | -28%
CNc1cncc(C2CCCN(S(C)(=O)=O)C2)n1 (configuration not stated) | 5.76% | 2.62%
CNS(=O)(=O)CCCN1CCCC1c1noc(C2CC2)n1 (configuration not stated) | -2.37% | 4.89%

Structure (SMILES) | Percent Effect [1] | Percent Effect [2]
CC(OCC1CC1)C(=O)N1CCCN(Cc2nccn2C)CC1 (configuration not stated) | 7.9% | -20.4%
O=C1[C@H]2CN(Cc3nccs3)C[C@H]2CN1c1ccsc1 | 5% | 1.38%
O=C(N1CCCC1)N1CCN(CC2CC2)c2ncccc2C1 | 3.25% | -4.59%
CCc1noc(C)c1C(=O)N1CCCC1c1c(C)nn(C)c1OC (configuration not stated) | -3.25% | 5.57%
CNc1cc2c(nn1)CCN(C(=O)c1cc(F)cc(F)c1)C2 | -0.49% | 12.4%
Cn1ccnc1CN1CCC2(CC1)CN(CC1CC1)C(=O)CO2 | 2.11% | -17.7%
COCCCC1CCCN(C(=O)CCc2cc(O)no2)C1 (configuration not stated) | -7.41% | -0.726%
CN(C)[C@@H]1CCN(C(=O)c2ccsc2)[C@H]1Cc1cnn(C)c1 | -0.691% | -4.3%
Cc1ccc(-c2nc(CN3CCc4nn(C)c(=O)cc4C3)no2)cc1 | 5.81% | -0.113%
O=C(C1=CC2(CCNCC2)c2ccccc21)N1CCCC1 | 3.17% | -0.391%
N#Cc1ccc(CNCC2CCN(CCO)CC2)cc1 | 5.92% | -29.9%
Cc1scc(C(=O)N2CCC3(CC(=O)NC3=O)C2)c1-c1ccccc1 (configuration not stated) | 0.19% | 8.3%
Cc1cnn(C2CCCN(C(=O)c3sccc3C#N)C2)c1 (configuration not stated) | 1.95% | -36.4%
CN1CCCc2cc(CNC(=O)c3ccncc3)ccc21 | -7.79% | -75.2%
Cc1cc(-c2nn(C)c(Cl)c2CN2CCOCC2CC(=O)O)no1 (configuration not stated) | -2.48% | 19.9%
CC(C)c1nccn1-c1cccc(C2CCCN2S(=O)(=O)N(C)C)n1 (configuration not stated) | 8.78% | 0.999%
COCCN1CC[C@@H](O)[C@@H]1Cc1ccccc1 | 1.19% | -38.2%
CC(=O)N(Cc1noc(C)n1)C1CCN(Cc2ccon2)C1 (configuration not stated) | -1.5% | -70.9%
CS(=O)(=O)N1CCCCCC1C1CCN(c2ncccn2)CC1 (configuration not stated) | -3.75% | 24.4%
CNc1cncc(C2CCCN2Cc2ccccn2)n1 (configuration not stated) | -3.38% | -10.2%
O=C(NCCCN1CCCCC1)c1ccc(-n2ccc3ccccc32)s1 | 5.58% | -90%
COc1ccsc1C(=O)N1CCCC(n2nc(C)nc2C)C1 (configuration not stated) | 0.571% | 6.02%
Cc1cc(CN(C)C(=O)c2cc3c([nH]c2=O)CCCC3=O)no1 | 2.54% | 20.8%
